# ± gives the standard deviation.
# Assays:
# Details in all cases: modulator concentration 10 µM
# [1] = system: RAW-Dual (murine macrophage reporter line); assay: NF-kB reporter (SEAP) activity fold change vs agonist alone; higher = enhanced NF-kB activity
# In short: (§1)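 In 384-well plates holding 50 000 RAW-Dual murine macrophage reporter cells per well, compound at 10 μM final was pre-incubated for 1 hour at 37 °C, after which a PRR agonist was added overnight. Supernatant SEAP read with QUANTI-Blue at 620 nm absorbance reported NF-κB, and Lucia luciferase read with QUANTI-Luc luminescence reported IRF. Fold change values come from dividing each reporter signal by the mean of agonist-only control wells on the same plate, averaged over replicate plates with propagated errors.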
# [2] = system: RAW-Dual (murine macrophage reporter line); assay: IRF reporter (Lucia luciferase) activity fold change vs agonist alone; higher = enhanced IRF activity
# In short: as §1
# [3] = system: RAW-Dual (murine macrophage reporter line); assay: viability score (confluency relative to resting cells, overnight) (fraction); higher = more viable, active = viable (0.7 or more)
# In short: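 RAW-Dual macrophages in 384-well plates were exposed overnight to compound at 10 μM final. Confluency was imaged with IncuCyte, and two confluency masks were generated with IncuCyte software over all imaged wells. The viability score is confluency expressed relative to resting cells. Compounds were called viable if both masks exceeded 70% of resting cells.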
# [4] = agonist: CpG ODN 1826 0.5 ug/mL
SMILES,"NF-kB reporter [1, 4]",NF-kB reporter ([1]; agonist: LPS 0.1 ug/mL),NF-kB reporter ([1]; agonist: MPLA […]),IRF reporter ([2]; agonist: 3'3'-cGAMP 10 ug/mL),IRF reporter ([2]; agonist: LPS 0.1 ug/mL),IRF reporter ([2]; agonist: MPLA […]),viability score [3]
C#CCOc1ccc(C=C2C(=O)NC(=O)N(c3cc(OC)c(Cl)cc3OC)C2=O)cc1Cl,1.1 ± 0.1,1 ± 0.059,0.899 ± 0.056,0.952 ± 0.051,1.15 ± 0.12,0.887 ± 0.055,1.01 (active)
CCCC(=O)c1ccc(N2CCN(C)CC2)c(F)c1,0.956 ± 0.097,0.876 ± 0.1,0.906 ± 0.088,1.02 ± 0.056,1.22 ± 0.17,1.27 ± 0.24,1.03 (active)
CCOC(=O)Nc1ccc(NCc2ccc(F)cc2)cc1N,0.882 ± 0.039,1.09 ± 0.086,0.936 ± 0.051,0.893 ± 0.044,1.2 ± 0.33,1.33 ± 0.51,1.01 (active)
CCOC(=O)c1ccccc1-c1ccc(C=C2C(=O)NC(=O)N(c3cccc(C)c3)C2=O)o1,1 ± 0.18,0.965 ± 0.11,0.881 ± 0.069,1 ± 0.029,1.2 ± 0.14,1.09 ± 0.12,0.995 (active)
NNC(=O)c1ccccc1,1.06 ± 0.088,1.05 ± 0.082,1.02 ± 0.022,0.929 ± 0.086,0.914 ± 0.15,0.931 ± 0.12,1 (active)
Fc1ccc(CNCCc2c[nH]c3ccccc23)cc1,0.733 ± 0.32,1.08 ± 0.15,0.955 ± 0.075,0.751 ± 0.063,1.1 ± 0.12,1.29 ± 0.28,0.599 (inactive)
O=C(NCCN1CCN(c2ccccc2)CC1)c1ccc(F)cc1,1 ± 0.081,1.04 ± 0.051,1.03 ± 0.026,1.1 ± 0.18,0.94 ± 0.045,0.83 ± 0.084,1 (active)
COc1cc2c(cc1O)CC1c3c(cc(O)c(OC)c3-2)CCN1C (centres undefined),0.916 ± 0.23,0.96 ± 0.078,0.924 ± 0.092,0.881 ± 0.03,1.17 ± 0.16,1.12 ± 0.11,0.999 (active)
O=C1CCC(=O)N1C1CC2CCC(C1)N2C(=O)Cc1cccc2ccccc12 (centres undefined),0.977 ± 0.049,1.12 ± 0.099,0.913 ± 0.11,1.08 ± 0.066,1.25 ± 0.076,1.16 ± 0.21,1.01 (active)
COc1cc2c(c(OC)c1OC)-c1ccc(O)c(=O)cc1C(NC(C)=O)CC2 (centres undefined),2.16 ± 0.12,1.27 ± 0.084,1.52 ± 0.16,0.705 ± 0.024,1.26 ± 0.082,1.08 ± 0.19,0.754 (active)
CC[C@@]1(O)C(=O)OCc2c1cc1n(c2=O)Cc2cc3ccccc3nc2-1 [Prestw-200],1.33 ± 0.23,1.75 ± 0.17,2.95 ± 0.72,3.06 ± 0.081,2.05 ± 0.42,2.66 ± 0.37,0.768 (active)
O=Cc1cn(Cc2cccc3ccccc23)c2ccccc12,0.959 ± 0.16,1.01 ± 0.11,1.16 ± 0.12,1.09 ± 0.03,1.25 ± 0.28,1.23 ± 0.25,0.989 (active)
CC(C)NC(C)C(O)c1ccc2c(c1)CCCC2.Cl (centres undefined),0.838 ± 0.066,1 ± 0.086,1.1 ± 0.038,0.818 ± 0.091,1 ± 0.099,0.891 ± 0.23,0.994 (active)
COc1cc(C2c3cc4c(cc3C(O)C3COC(=O)C23)OCO4)cc(OC)c1OC (centres undefined),1.37 ± 0.41,0.807 ± 0.077,1.08 ± 0.1,0.688 ± 0.021,1.19 ± 0.17,1.51 ± 0.22,0.967 (active)
CC[N+]1(C)CCCC(OC(=O)C(O)(c2ccccc2)c2ccccc2)C1 (centres undefined) [Prestw-760],0.921 ± 0.061,0.955 ± 0.092,0.966 ± 0.073,0.952 ± 0.038,1.13 ± 0.09,0.973 ± 0.18,0.994 (active)
O=[N+]([O-])c1ccc(NCCc2ccccc2)c2ncccc12,0.971 ± 0.17,1.04 ± 0.086,1.6 ± 0.64,0.926 ± 0.032,1.25 ± 0.21,1.31 ± 0.2,0.997 (active)
COc1ccc(N2C(=O)C(=Cc3ccc(OCc4ccc(F)cc4)c(OC)c3)C(=O)NC2=S)cc1,1.08 ± 0.11,1.04 ± 0.085,0.932 ± 0.057,0.919 ± 0.042,1.02 ± 0.062,1.05 ± 0.13,1.01 (active)
Cc1c(NC=C2C(=O)NC(=O)NC2=O)c(=O)n(-c2ccccc2)n1C,0.967 ± 0.077,1.08 ± 0.074,0.957 ± 0.06,1.01 ± 0.029,1.45 ± 0.2,1.08 ± 0.069,1.02 (active)
COc1ccccc1N1C(=O)C(=Cc2ccc(C)s2)C(=O)NC1=S,1.07 ± 0.11,1.08 ± 0.093,0.973 ± 0.084,0.953 ± 0.049,1.8 ± 0.28,1.39 ± 0.14,0.992 (active)
CCC1(O)C(=O)OCc2c1cc1n(c2=O)Cc2cc3ccccc3nc2-1 (centres undefined),0.948 ± 0.074,0.912 ± 0.069,0.889 ± 0.092,1.04 ± 0.033,1.24 ± 0.2,1.41 ± 0.24,0.974 (active)
CN1C(=O)NC(=O)C(=Cc2cc(Br)cc(Cl)c2O)C1=O,0.19 ± 0.019,0.505 ± 0.026,1.32 ± 0.63,0.537 ± 0.042,1.11 ± 0.078,0.942 ± 0.079,1.01 (active)
CC(C)c1c(CN(C)C(C)Cc2ccccc2)n(C)n(-c2ccccc2)c1=O (centres undefined) [Prestw-703],1.35 ± 0.082,1 ± 0.17,1.05 ± 0.067,0.792 ± 0.03,1.02 ± 0.073,0.995 ± 0.14,0.998 (active)
COc1ccc(C(CN(C)C)C2(O)CCCCC2)cc1 (centres undefined) [Prestw-1170],0.741 ± 0.12,1.17 ± 0.14,0.956 ± 0.074,0.916 ± 0.031,1.11 ± 0.22,1.37 ± 0.23,0.981 (active)
O=C1NC(=O)C(=CNc2ccccc2C(F)(F)F)C(=O)N1,1.13 ± 0.11,0.946 ± 0.11,1.04 ± 0.1,1.02 ± 0.034,1.21 ± 0.24,1.2 ± 0.2,1.02 (active)
COC12CC(COC(=O)c3cncc(Br)c3)CN(C)C1Cc1cn(C)c3cccc2c13 (centres undefined),1.02 ± 0.11,1.01 ± 0.078,1.03 ± 0.13,0.905 ± 0.065,1.16 ± 0.11,1.19 ± 0.16,1.04 (active)
COc1cc(CNCCc2ccc(OC)c(OC)c2)cc(OC)c1,0.973 ± 0.078,0.959 ± 0.14,0.989 ± 0.093,1.02 ± 0.032,1.22 ± 0.13,1.45 ± 0.18,1.02 (active)
CC12CCC3C(CC=C4CC(O)CCC43C)C1CC(=Cc1cccc(F)c1)C2=O (centres undefined),0.722 ± 0.046,1 ± 0.061,1.05 ± 0.083,0.907 ± 0.03,1.61 ± 0.13,1.31 ± 0.12,0.933 (active)

# From the supplement of paper PMC10646978
